Inconclusive results are not listed. Active and inactive are the calls of the source. Calls follow the shape of the dose curve; as a rule, active = well fitted curve in the direction sought with a large enough effect; inconclusive = small, poorly fitted or top-dose-only effect, or effect the other way, or another doubt; inactive = no such curve, though single readings can be large or run the other way. Starred links: 1 amine or outer side, 2 acyl side, 3 side chain; linkers in the order of their positions; H or OH if unused. Positions of bridges follow the written chain, without caps; N, C: chain ends. Non-standard residues stand in square brackets, D forms with d. Residues, ends and D or L forms follow the SMILES beside them. ξ: configuration not given here. *: point of attachment. X3 = C[C@@H](Oc1ccc([C@H](N[*:1])C(=O)[*:2])cc1)[C@]1(/C=C\C(=O)[*:3])CO1; d(aIle) = CC[C@H](C)[C@@H](N)C(=O)O; X2 = CC(C)[C@@H](O)C(C)C(=O)*; ξNMeF = CNC(Cc1ccccc1)C(=O)O; ξT = CC(O)C(N)C(=O)O; ξS = NC(CO)C(=O)O

This assay can be described thus: DH5-alpha competent E. coli microbial cell viability qHTS against the NCATS CANVASS Library (AID 1347377). The note with it: BacTiter-Glo ATP luminescence, overnight; series mostly up to 46.1 µM. From the text: Natural products and their derivatives continue to be wellsprings of nascent therapeutic potential. However, many laboratories have limited resources for biological evaluation, leaving their previously isolated or synthesized compounds largely or completely untested. To address this issue, the Canvass library of natural products was assembled (https://tripod.nih.gov/canvass), in collaboration with academic and industry researchers, for quantitative high-throughput screening (qHTS) across a diverse set of cell-based and biochemical assays. The pure (>85% purity by liquid chromatography/mass spectrometry [LC/MS]) Canvass library of 346 natural products were submitted by 45 academic laboratories and companies around the world. We collected pure natural products to circumvent deconvolution and structure elucidation due to time and resource limitations. The library was formatted into 1536-well plates and evaluated in 50 qHTS (in an 11-pnt concentration series) bioassays with broad scope of disease-relevant mechanisms. The resulting data set from 50 different assays was then systematically analyzed to identify overall trends and specific natural products with interesting biological activities. Reported herein are the results of each individual qHTS and their corresponding assay protocol. The BacTiter-Glo microbial cell viability assay is a homogeneous method for determining the number of viable bacterial cells in culture based on quantitation of the ATP present. ATP is an indicator of metabolically active cells. The homogeneous assay procedure involves adding a single reagent (BacTiter-GloTM Reagent) directly to bacterial cells in medium and measuring luminescence. National Center for Advancing Translational Sciences (NCATS), Rockville, MD National Institute of Health (NIH), Bethesda, Maryland
DH5-alpha competent E.coli cytotoxicity protocol: 1. In a 1536 well, tissue culture treated white solid bottom plates (Greiner Bio-One North America), 5 uL of DH5-alpha competent E. coli suspension (0.9 OD culture diluted 0.2 OD) was dispensed into columns 1, 2, and 5-48 using the Multidrop Combi dispenser (Thermo Fisher Scientific). 2. Controls and compounds were pin transferred (~23 nL volume) to the assay plates via Wako Pin-tool (Wako Automation, Richmond VA) equipped with a 1536 pin head. The compounds were transferred to columns 5-48 resulting in a final concentration ranging from 0.17nM to 92uM. Daunomycin was used as a control in various concentrations (1mM working concentration; 1:2 dilution; 16 points; n=2; column 2, rows) for a final concentration range of 0.2 nM to 9.2 uM. 3. The assay plates were incubated overnight at 37C, 5% CO2, 95% humidity. 4. 2.5 uL of BacTiterGlo solution (Promega) was then added to the assay plates (column 1-48, rows 1-32). The assay plates were incubated at room temperature for 20 min. 5. Luminescence signal was acquired via the ViewLux plate reader using a clear emission filter, 2 second exposure and 2x binning settings.
On the technique in general: qHTS replaces the single test concentration by a dilution series.
`CC[C@H]1CN2CCc3c([nH]c4cccc(OC)c34)[C@@H]2C[C@@H]1/C(=C\OC)C(=O)OC`: the call was inactive.
The same measure for `C=CC(C)(C)[C@@]12C[C@H]3C(=O)N/C(=C/c4cnc[nH]4)C(=O)N3[C@@H]1Nc1ccccc12`: “inactive”; for `C=CC(C)(C)[C@@]12C[C@H]3C(=O)N/C(=C\c4cnc[nH]4)C(=O)N3[C@@H]1Nc1ccccc12`: “inactive”; for `CC[C@H](C)[C@H]1NC(=O)[C@@H](NC(=O)C(C)[C@H](O)C(C)C)[C@@H](C)OC(=O)C2COC(=O)CNC(=O)/C=C\[C@]3(CO3)[C@@H](C)Oc3ccc(cc3)[C@H](NC1=O)C(=O)N(C)C(Cc1ccccc1)C(=O)NC(C(C)O)C(=O)N2` (stereo partly drawn) (X2-T[d(aIle)][X3][ξNMeF][ξT][ξS]; ester 1-C; linker 3-6 via G): “inactive”.
Then `C1=C2CCCN[C@H]2C2CC1[C@H]1CCCCN1C2` (stereo partly drawn), with “inactive”.
The same measure for `C/C(=C\[C@H](C)C(=O)C[C@H](O)CC1CC(=O)NC(=O)C1)[C@@H]1OC(=O)/C=C/CC/C=C/C=C/[C@@H]1C`: “inactive”; for `CO[C@@]12c3c(C)cc(O)c4c(=O)occ(c34)C(=O)[C@@H]1[C@]13COC(=O)c4c(O)cc(C)c(c41)C(=O)[C@H]2[C@@H]3OC(C)=O`: “inactive”; for `CC[C@]12C=CCN3CC[C@]4(C(=C(C(=O)OC)C1)Nc1ccccc14)[C@@H]32`: “inactive”.
For the molecule `C[C@]12CC(O)C3[C@@H](CCC4C[C@@H](O)CC[C@@]43CO)[C@@]1(O)CC[C@@H]2C1=CC(=O)OC1` (stereo partly drawn), the result was inactive.
The same measure for `CO[C@H]1C[C@H](O[C@H]2[C@@H](O)C[C@H](O[C@H]3CC[C@]4(C=O)[C@H]5CC[C@]6(C)C(C7=CC(=O)OC7)CC[C@]6(O)[C@@H]5CC[C@]4(O)C3)O[C@@H]2C)O[C@H](C)[C@H]1O[C@H]1C[C@@H](OC)[C@@H](O[C@@H]2O[C@H](CO)[C@@H](O)[C@H](O)[C@H]2O)[C@@H](C)O1` (stereo partly drawn): “inactive”.
The same measure for `CC[C@@H]1CN2CCC3(Nc4cccc(OC)c4C3=O)[C@@H]2C[C@@H]1/C(=C\OC)C(=O)OC` (stereo partly drawn): “inactive”.
As to `CCCCC1CC[C@H]2CCCC(CCC)N12` (stereo partly drawn), the outcome was inactive.
The same measure for `CO[C@@H](/C=C/CC/C=C/C(=O)O)[C@@H](O)[C@H](C)/C=C(\C)[C@H](O)[C@H](C)C(=O)CCCC1CC(=O)NC(=O)C1`: “inactive”; for `CO[C@H]1[C@H](O[C@H]2CC[C@]3(C=O)[C@H]4CC[C@]5(C)[C@@H](C6=CC(=O)OC6)CC[C@]5(O)[C@@H]4CC[C@]3(O)C2)O[C@H](C)[C@H](O)[C@@H]1OC`: “inactive”; for `C=C[C@H]1CN2CCc3c([nH]c4cccc(OC)c34)[C@@H]2C[C@@H]1/C(=C\OC)C(=O)OC`: “inactive”.
The same measure for `C/C=C1/CN2CC[C@@]34c5ccccc5N(C)[C@@H]3[C@@H]2C[C@@H]1[C@H]4C(=O)OC`: “inactive”.
Then `C=C(C)[C@H]1C(=O)c2c3c(cc4c5c(n1c24)[C@@]1(C)[C@@H](CC[C@H]2[C@](C)(/C=C/C=C(\C)C(=O)O)[C@@H](O)CC[C@@]21C)C5)C1=CC(C)(C)OC(C)(C)[C@H]1[C@@H]3O`, with “inactive”.
On to `C[C@]12CC(O)C3[C@@H](CC[C@@H]4C[C@@H](O)CC[C@]34CO)[C@@]1(O)CC[C@@H]2C1=CC(=O)OC1` (stereo partly drawn), for which the molecule was called inactive.
Then `O[C@H]1C=C[C@@]23CCN(Cc4cc5c(cc42)OCO5)[C@@H]3C1`, with “inactive”; and `c1ccc2nc3c(cc2c1)[nH]c1ccccc13`, with “inactive”; and `COC1=C(C2=C(OC)C(=O)c3cc4c(c(O)c3C2=O)C(=O)O[C@H](C)C4)C(=O)c2c(cc3c(c2O)C(=O)O[C@H](C)C3)C1=O`, with “inactive [at 15.4 µM]”.
Then `CO[C@H]([C@@H](C)[C@H]1O[C@]1(C)C[C@H](C)/C=C/C=C(\C)[C@H]1O[C@@H](CC(=O)O)CC[C@@H]1C)[C@@H](C)O`, with “inactive”.
The same measure for `C[N+](C)(C)CCc1c[nH]c2ccccc12`: “inactive”.
For the molecule `C=C[C@]12C=CCN3CC[C@@]4(c5ccccc5NC(=O)[C@@H]4C1)[C@@H]32`, the molecule was classed as inactive.
The same measure for `C[C@]12CCC3[C@@H](CC[C@@H]4C[C@@H](O)CC[C@]34CO)[C@@]1(O)CC[C@@H]2C1=CC(=O)OC1` (stereo partly drawn): “inactive”.
The same measure for `C/C=C/[C@@H]1[C@H]2C[C@@H](C)CC[C@@H]2C(C)=C[C@H]1C(=O)c1c(O)c(-c2ccc(O)cc2)c[nH]c1=O`: “inactive”; for `CCCC[C@@H]1CC[C@H]2CCCC(CCCO)N12` (stereo partly drawn): “inactive”; for `COC1C(O)C(C)OC(OC2C(Oc3cccc4c(O)c5c(=O)oc6ccc(C)c7c(=O)oc(c34)c5c67)OC(C)C(O)C2O)C1O` (stereo not drawn): “inactive”.
Consider `CC(C)CC1C(=O)O[C@H](C(C)C)C(=O)N(C)C(CC(C)C)C(=O)O[C@@H](C(C)C)C(=O)N(C)C(CC(C)C)C(=O)O[C@H](C(C)C)C(=O)N(C)C(CC(C)C)C(=O)O[C@@H](C(C)C)C(=O)N1C` (stereo partly drawn), for which the molecule was classed as inactive.
Then `C/C=C(\C)C(=O)O[C@@H]1[C@@H](O)[C@@H]2O[C@H]3[C@H](O[C@@H](CCCCC)CCCCCCC(=O)CCC(=O)OC[C@@H](O2)[C@H]1OC(=O)/C=C/c1ccccc1)O[C@H](C)[C@H](OC(C)=O)[C@@H]3O`, with “inactive”; and `C/C=C1/CN2CC[C@]34C(=C(C(=O)OC)[C@H]1C[C@H]23)Nc1ccccc14`, with “inactive”; and `CC[C@@H]1CN2CCc3c([nH]c4cccc(OC)c34)[C@@H]2C[C@@H]1/C(=C\OC)C(=O)OC`, with “inactive”.
For `CCCC[C@@H](C)/C=C1/CN2CCC[C@H]2[C@@](C)(O)[C@@H]1O`, the outcome was inactive.

These data come from PubChem BioAssay (NCATS).
